# Test results reported in paper PMC4336329 (PLoS ONE, 2015).
# The whole screen tested about 310,000 compounds, of which about 14,000 (4.5%) showed an effect of 50% or more. The effect is printed as a negative number. Shown is part of a subset that was picked to be rich in strong results.
# Molecular target: human ether-à-go-go-related gene (hERG) potassium channel (human, UniProt Q12809)
# Assay: primary screen, population patch clamp on CHO cells stably expressing hERG; higher = less effect of the substance
# 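Note: peak tail current of the secondary pulse compared with the same well before compound.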
# Chain of human ether-à-go-go-related gene (hERG) potassium channel (Q12809 whole entry, looked up): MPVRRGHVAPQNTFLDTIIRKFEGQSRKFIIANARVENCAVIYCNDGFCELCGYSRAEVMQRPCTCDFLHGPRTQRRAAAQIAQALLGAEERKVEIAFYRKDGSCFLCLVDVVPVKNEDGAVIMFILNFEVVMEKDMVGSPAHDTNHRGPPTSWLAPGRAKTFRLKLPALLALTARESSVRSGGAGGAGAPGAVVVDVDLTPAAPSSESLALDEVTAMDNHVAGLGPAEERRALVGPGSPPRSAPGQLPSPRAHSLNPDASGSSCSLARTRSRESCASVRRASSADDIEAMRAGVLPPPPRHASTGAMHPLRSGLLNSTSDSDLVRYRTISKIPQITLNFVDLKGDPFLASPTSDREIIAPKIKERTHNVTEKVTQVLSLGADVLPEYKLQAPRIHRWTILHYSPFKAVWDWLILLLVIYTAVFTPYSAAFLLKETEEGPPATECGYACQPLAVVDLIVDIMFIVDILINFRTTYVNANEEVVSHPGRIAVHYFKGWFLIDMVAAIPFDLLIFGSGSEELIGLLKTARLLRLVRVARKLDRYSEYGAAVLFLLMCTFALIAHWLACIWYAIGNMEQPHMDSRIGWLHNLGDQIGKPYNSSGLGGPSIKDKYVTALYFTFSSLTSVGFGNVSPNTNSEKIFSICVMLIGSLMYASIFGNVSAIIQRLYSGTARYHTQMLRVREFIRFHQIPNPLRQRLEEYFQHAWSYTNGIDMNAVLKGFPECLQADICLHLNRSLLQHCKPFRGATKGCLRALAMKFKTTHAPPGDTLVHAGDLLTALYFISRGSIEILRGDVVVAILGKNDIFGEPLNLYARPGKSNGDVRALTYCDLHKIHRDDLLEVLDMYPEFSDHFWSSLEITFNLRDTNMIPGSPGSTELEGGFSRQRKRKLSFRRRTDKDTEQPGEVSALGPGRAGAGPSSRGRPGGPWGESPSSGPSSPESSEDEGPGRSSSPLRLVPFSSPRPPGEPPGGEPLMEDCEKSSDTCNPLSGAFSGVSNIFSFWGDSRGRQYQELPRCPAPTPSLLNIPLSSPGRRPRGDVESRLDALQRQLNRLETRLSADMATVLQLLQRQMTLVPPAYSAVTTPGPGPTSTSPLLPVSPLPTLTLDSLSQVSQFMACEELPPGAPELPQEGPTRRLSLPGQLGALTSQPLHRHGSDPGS
row,SMILES,"hERG current change (%, negative = inhibition) at 10uM"
1,CC(C)(C)NCC(O)COc1ccccc1C(=O)CCc1ccccc1.Cl (stereo not shown),-69.9%
2,COc1ccc(NC(=O)CCN2CCCCCC2)cc1,-12.3%
3,COc1ccc2ccccc2c1CNC(C)CCc1ccccc1.O=C(O)C(=O)O (stereo not shown),-77.8%
4,COc1ccc(CC(=O)c2ccc(O)cc2O)cc1,-3.19%
5,Cc1sc2ncn(CC(=O)N3CCN(c4ccccc4)CC3)c(=O)c2c1S(=O)(=O)N1CCOCC1,-16%
6,COc1ccc(N2CCN(C3CCCN(Cc4ccc(F)cc4)C3)CC2)cc1 (stereo not shown),-32.8%
7,CN(c1ccccc1)S(=O)(=O)c1cccc(C(=O)OCC(=O)Nc2ccc3[nH]c(=O)[nH]c3c2)c1,19.6%
8,Cc1cc(=O)oc2cc(OCC(=O)Nc3ccc(CN4CCOCC4)cc3)ccc12,3.15%
9,Cc1cc(NC(=O)c2cc(-c3ccc(Br)cc3)on2)no1,17.6%
10,Cc1c(C(=O)N2CCCCC2)c(S(=O)(=O)N2CCN(c3ccc(Cl)cc3)CC2)c(C)n1C,-55.7%
11,Cc1ccc(C(=O)NC(C)c2ccc(-n3ccnc3)cc2)cc1S(=O)(=O)N1CCOCC1 (stereo not shown),-65.1%
12,CCOc1ccc(-c2nnc(SCC(=O)N(CC)CC)n2N)cc1,5.1%
13,COCCNC(=O)CN(c1ccc(OC)c(OC)c1)S(=O)(=O)c1ccc(C)cc1,-8.68%
14,O=C(CN(c1ccc2c(c1)OCCO2)S(=O)(=O)c1ccccc1)NCc1ccco1,4.37%
15,CC(Sc1ccc([N+](=O)[O-])cn1)C(=O)Nc1nccs1 (stereo not shown),-5.58%
16,CN1/C(=C\C=O)C(C)(C)c2ccccc21,12.9%
17,O=C(NCCCN1CCOCC1)c1sc2cc(F)ccc2c1Cl,-44%
18,CC1CC(C)CN(S(=O)(=O)c2ccc(NC(=O)C3CC(=O)N(Cc4ccccc4)C3)cc2)C1 (stereo not shown),17.3%
19,COc1cc2nc(C(C)(C)C)oc(=O)c2cc1OC,10.6%
20,O=C(COC(=O)C12CC3CC(CC(C3)C1)C2)Nc1ccc([N+](=O)[O-])cc1Br,8.64%
21,COc1ccc(NC(=O)C2CCCN(c3cc(C)nc4ncnn34)C2)cc1 (stereo not shown),-12.5%
22,CC(C)Cn1nc(C(=O)OCC(=O)NCC(F)(F)F)c2ccccc2c1=O,-78.2%

row,SMILES,"hERG current change (%, negative = inhibition) at 10uM"
1,CC1CCCN(Cc2ccc(OCc3ccccc3)cc2)C1 (stereo not shown),-43.3%
2,O=C(CC1C(=O)NCCN1CC1CCCCC1)NCc1ccccc1Cl (stereo not shown),-5.9%
3,Cc1ccc(C(=O)NCC(=O)NCC(=O)OCC(=O)c2ccc(Br)cc2)cc1,7.3%
4,CCN(CC)S(=O)(=O)c1ccc(NC(=O)COC(=O)c2ccc(NC(=O)CC#N)cc2)cc1,20.5%
5,COc1ccc(Cl)cc1N1C(=O)C2CCCN2C1c1ccccc1F (stereo not shown),-0.486%
6,Cl.O=[N+]([O-])c1ccccc1/C=N/NC1=NCCCCC1,-39.3%
7,CCn1ncc(Br)c1C(=O)Nc1cc(C(=O)OC)ccc1C(=O)OC,-3.95%
8,COCCNC(=O)C1CC(=O)N(c2ccc(F)c(Cl)c2)C1 (stereo not shown),-2.89%
9,N#CCCN(CCN1CCCC1)S(=O)(=O)c1ccc(-c2ccc([N+](=O)[O-])cc2)cc1,-79.1%
10,CC(Oc1ccccc1)C(=O)N1CCC2(CC1)Oc1ccc(F)cc1C(=O)C21CC(c2cccnc2)=NO1 (stereo not shown),-20.5%
11,Cc1cc2c3c(c1C)C(=O)C(=O)N3C(C)(C)CC2C (stereo not shown),6.5%
12,CC(=O)c1ccc(NC(=O)COC(=O)c2ccccc2Sc2ccccc2C#N)cc1,18%
13,OC(CNCc1ccc(Cl)cc1)(c1ccccc1)c1ccc(F)cc1 (stereo not shown),-4.52%
14,O=C(Nc1ccccc1)/C(=C/c1ccc([N+](=O)[O-])cc1)NC(=O)c1ccco1,6.42%
15,COc1ccc(S(=O)(=O)N2CCC3(CC2)OCCN3S(=O)(=O)c2ccccc2)cc1OC,0.907%
16,CCCN1CCC(NC(=S)Nc2ccc([N+](=O)[O-])cc2)CC1,-52.6%
17,COc1ccc2cc(C(C)C(=O)N3CCC(C)CC3)ccc2c1 (stereo not shown),-71.9%
18,Cc1cc(N2CCC(C(=O)NC3CCCCC3)CC2)nc(-c2ccccc2)n1,-49.6%
19,O=C(NC1CC1)C1=C[C@H](c2ccc(Br)cc2)C[C@H](OCc2ccc(CO)cc2)O1,-71.1%
20,CCOC(=O)C/C(C)=N\Nc1ccc([N+](=O)[O-])cc1[N+](=O)[O-],-40.2%
21,FC(F)(F)c1cc(Sc2ccccc2)nc(-c2ccccn2)n1,-19.3%
